# CHO-K1 Ca antag = counter-screen for M1 antagonists: effect in parental CHO-K1 cells; ATP-induced calcium, Fluo-8 fluorescence; inhibition, % at 3 µM; 360,000 tested, 0.6% active; AID 602250;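 active = inhibition above a per-plate cutoff, the plate's mean sample inhibition plus 3 SD, cut at about 24% in these data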;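 also: 0% = DMSO plus EC80 ATP and 100% = DMSO alone without ATP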
# CHO-K1 Ca ag = counter-screen for M1 agonists: effect in parental CHO-K1 cells; 360,000 tested, 0.48% active; activation, % at 3 µM; Fluo-8 calcium fluorescence; scaled to maximal ATP response, vehicle zero; in the data active = activation above about 15%;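 also: untransfected CHO-K1 host cells lacking M1 receptor as counterscreen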
# CHO-K1 Ca PAM = nonselective calcium activators in parental CHO-K1 cells, primary screen, counter-screen for M1 PAM project, cell-based, Fluo-8 calcium fluorescence, full deck, 1536-well. activation, % at 3 µM. AID 602247, 2012. 360,000 tested, 0.02% active. ATP EC20; 0% at ATP EC20, 100% at ATP max;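 active = activation above the run cutoff, the mean activation of all test compounds plus 3 SD, cut at about 40% in these data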;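 also: peak over basal fluorescence ratio in a 140 s read after ATP addition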
# CHRM1 antagonist = human M1 muscarinic receptor antagonists, primary screen, CHO-K1 cells, Fluo-8 calcium fluorescence, 1536-well; Muscarinic acetylcholine receptor M1 (Homo sapiens), P11229; CHO-K1 hM1, ACh EC80 antagonist; inhibition, % at 3 µM; 360,000 tested, 1.3% active;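 active = percent inhibition above its own plate's cutoff, namely the mean of that plate's compound wells plus 3 SD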;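 also: peak over basal fluorescence ratio during 140 s after agonist addition; 0% = ACh EC80 plus DMSO and 100% = DMSO alone without agonist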
# Target sequence (P11229 whole entry, looked up): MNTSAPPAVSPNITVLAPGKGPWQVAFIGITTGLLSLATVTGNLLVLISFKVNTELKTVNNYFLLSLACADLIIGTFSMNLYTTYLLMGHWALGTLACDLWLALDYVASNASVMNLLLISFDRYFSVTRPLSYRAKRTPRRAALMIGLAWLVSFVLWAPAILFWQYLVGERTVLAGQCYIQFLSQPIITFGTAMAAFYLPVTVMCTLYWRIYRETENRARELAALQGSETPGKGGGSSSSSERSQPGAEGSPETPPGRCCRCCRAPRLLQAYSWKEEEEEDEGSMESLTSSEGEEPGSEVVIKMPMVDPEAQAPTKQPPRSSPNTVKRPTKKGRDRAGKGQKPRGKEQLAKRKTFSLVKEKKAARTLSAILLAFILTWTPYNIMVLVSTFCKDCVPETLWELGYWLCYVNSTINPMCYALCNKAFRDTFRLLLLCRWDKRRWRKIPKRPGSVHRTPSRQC
# M1 ag = human M1 muscarinic receptor agonists, primary screen, Fluo-8 calcium fluorescence, CHO-K1 cells, HTS. CHO-K1 hM1, agonist mode; 0% DMSO, 100% acetylcholine EC100. activation, % at 3 µM. 360,000 tested, 0.33% active;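 active = activation above the run's mean compound activation plus 3 SD, cut at about 16% in these data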;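 also: peak over basal fluorescence ratio within a 140 s kinetic read after compound addition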
# CHRM1 PAM = human M1 muscarinic receptor positive allosteric modulators, primary screen, CHO-K1 cells, Fluo-8 calcium fluorescence, 1536-well; Muscarinic acetylcholine receptor M1 (Homo sapiens), P11229; CHO-K1 hM1, ACh EC20; 0% = ACh EC20, 100% = maximal ACh; activation, % at 3 µM; 360,000 tested, 0.088% active; AID 588819, 2011; in the data active = activation above about 19%, passing the limit was not always enough
# Starred values were filed as active, the others as inactive. An excerpt weighted towards active compounds, which were near 2.4% of everything screened.
SMILES,CHO-K1 Ca antag,CHO-K1 Ca ag,CHO-K1 Ca PAM,CHRM1 antagonist,M1 ag,CHRM1 PAM
CC1OC2CC(=O)OC2C2=C1C(=O)c1c(O)cccc1C2=O (stereo not drawn),12,5,24,50*,16*,-1
CCSc1nc2ccccc2c(=O)n1CCc1ccc(OC)c(OC)c1,8,3,-18,25*,-3,-10
O=C(Cn1c(=O)oc2cc(S(=O)(=O)N3CCCC3)ccc21)Nc1ccccn1,-4,1,7,-15,2,14
CCN(CC)CCC#CC(O)(c1ccccc1)C1CCCCC1 (stereo not drawn),-20,3,13,99*,-14,-37
COc1ccc(NC(=O)C2(c3ccccc3)CCCC2)cc1,-10,0,16,-8,-12,2
Cc1cc(NC(=O)CS(=O)c2cn(Cc3cccc(Cl)c3)c3ccccc23)no1 (stereo not drawn),4,5,12,-6,23*,3
O=C(O)c1ccc(-c2ccc(/C=N/Nc3ccc([N+](=O)[O-])cc3)o2)cc1,12,10,-10,10,18*,2
COc1ccccc1N1CCN(S(=O)(=O)CCNC(=O)c2cccs2)CC1,4,1,-15,-3,5,14
CCC(C)NCCOCCOc1ccc(Cl)cc1Br (stereo not drawn),16,1,-9,42*,-7,-22
CSc1ccc(CN2CCC(C)(Oc3ccc4ccccc4c3)C2)cc1 (stereo not drawn),0,0,-4,-8,-6,1
CCC1(c2ccccc2)NC(=O)N(CC(=O)Nc2ccccc2C(=O)NC2CC2)C1=O (stereo not drawn),-16,2,26,-11,0,10
O=C1CCCN1CCCNc1ccc2nnc(CCC(=O)N3CCN(c4ccccc4)CC3)n2n1,-1,0,-5,1,-4,2
CCCCNC(=S)Nc1ccc(Cl)cc1,31*,10,-11,14,-3,-10
CCc1ccc(NC(=O)Nc2ccc3c(c2)N(C)C(=O)CS3)cc1,16,11,6,28,1,-23
COc1ccc(CCNC(=O)Nc2ccccc2[N+](=O)[O-])cc1,-2,2,17,6,27*,5
S=C(Nc1ccc(Cl)c(Cl)c1)NC1CCCCC1,13,23*,2,44*,-4,-29
CCCCCc1cc(=O)oc2c(C(CCN(CC)CC)c3cc(OC)c(OC)c(OC)c3)c(OC)cc(OC)c12 (stereo not drawn),10,2,4,15,-14,-20
CCN(CC)S(=O)(=O)c1cc(NC(=O)c2ccc(Br)s2)ccc1C,36*,3,-6,9,-3,-15
COc1ccc(S(=O)(=O)N2CCOCC2)cc1NC(=O)c1ccc2c(c1)OCO2,-8,2,1,-5,-2,6
Cc1ccc(NC(=O)C2CCN(S(=O)(=O)c3cccc4nonc34)CC2)cc1,-12,8,-1,-5,-2,-7
CCOc1ccc(C(=O)Cn2cnc3ccccc3c2=O)cc1,-19,2,-2,28*,-8,-12
O=C(Nc1ccccc1F)c1c[nH]c(=O)[nH]c1=O,-9,0,-4,40*,-3,-12
COC(=O)c1ccc(C(C(=O)NCc2ccccc2)N(Cc2cccs2)C(=O)c2cnccn2)cc1 (stereo not drawn),10,4,6,21*,3,-15
c1ccc(CN2CCN(C(c3ccccc3)c3ccccc3)CC2)cc1,-10,0,15,44*,-9,-25
Cc1ccc(NC(=O)CCCCCC2NC(=O)NC2C)cc1 (stereo not drawn),-12,1,18,-8,-4,6
